Assay outcomes (PubChem BioAssay)
Sampled rows, rich in hits. Any-hit rate of the full collection: about 10%.
PNC assembly inh = blocks assembly of the perinucleolar compartment; PC3M PTB-GFP, PNC prevalence imaging, 16 h; stronger effect = lower value; activity change (PNC), negative = inhibition, % at 10 µM; 140,000 compounds, 3.1% hits; AID 2417;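 active means readout at or below -70, meaning at least 70% loss of cells showing the perinucleolar compartment, a nuclear body marking cancer cells; inconclusive means readout between -30 and a set limit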;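 further: plate controls were DMSO wells for no effect and camptothecin positive control wells for full effect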
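PC3M cells stably expressing PTB-GFP, 750–1000 cells/well, treated 16 h at 37 °C with compound (23 nl of library stock), in duplicate. After paraformaldehyde fixation and Hoechst stain, imaged at 20x; PNC prevalence scored by image analysis.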
LMNA splice mod = changes lamin A minigene splicing in HeLa cells; Potency, µM (doses to about 46.1 µM), for inactives: top-dose ratio change, negative = inhibition, usual class: inhibitors; 200,000 compounds, 0.01% hits; HeLa LMNA splicing GFP/RFP minigene ratio, 48 h; active means well fitted inhibition curve with a large enough effect in the signal ratio, with a control signal flat, not every such curve was filed as active; inconclusive means small, poorly fitted or top-dose-only effect, or effect the other way, or a change in a side signal; the % refers to the signal ratio; further: potency means the concentration at half of the fitted maximal effect
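S3 HeLa stable clones carrying a lamin A-EGFP splicing minigene plus DsRed2 were seeded at 600 cells/well in Opti-MEM with 2% FBS, pin-dosed and incubated 48 h at 37°C. Acumen cytometry (488 nm) gave the GFP/RFP total-intensity ratio.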
ALDH1A1 inh = ALDH1A1 (human) enzyme inhibition. Potency, µM (highest dose often 75.3 µM), for inactives: at the top dose activity, negative = inhibition, hits mostly inhibitors. Purified ALDH1A1, NADH fluorescence, propionaldehyde substrate. 220,000 compounds, 7.3% hits. P00352;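 further: potency means the concentration at half of the fitted maximal effect; plate controls were no enzyme wells and a reference inhibitor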
Target sequence (P00352 whole entry, looked up): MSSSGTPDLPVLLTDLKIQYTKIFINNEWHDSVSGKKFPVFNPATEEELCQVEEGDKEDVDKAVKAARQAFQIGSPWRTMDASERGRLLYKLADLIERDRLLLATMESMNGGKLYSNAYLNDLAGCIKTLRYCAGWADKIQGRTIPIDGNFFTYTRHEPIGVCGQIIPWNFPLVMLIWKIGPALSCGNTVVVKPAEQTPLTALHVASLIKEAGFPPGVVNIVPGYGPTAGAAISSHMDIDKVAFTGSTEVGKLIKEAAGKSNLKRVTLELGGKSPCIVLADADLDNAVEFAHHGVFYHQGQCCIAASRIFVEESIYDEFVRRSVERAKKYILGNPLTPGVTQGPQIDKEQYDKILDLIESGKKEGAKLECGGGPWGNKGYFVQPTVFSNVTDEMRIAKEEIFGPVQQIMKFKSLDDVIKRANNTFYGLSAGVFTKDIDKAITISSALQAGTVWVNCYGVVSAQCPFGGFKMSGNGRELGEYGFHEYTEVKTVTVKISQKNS
HPGD inh = blocks human HPGD enzyme activity; P15428; purified HPGD, NADH fluorescence kinetic, PGE2 substrate; Potency, µM, inactives show at the highest dose activity change, negative = inhibition, actives largely listed as inhibitors; 150,000 compounds, 4.3% hits; AID 894; further: potency means the concentration at half of the fitted maximal effect
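20 nM HPGD preincubated 15 min at room temperature with compound in 50 mM Tris-HCl pH 8, 0.01% Tween 20. Started with 1 mM NAD+ and 30 uM prostaglandin E2; NADH fluorescence (360/450 nm) read 5 times over 30-s intervals, last minus first.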
12-hLO inh = blocks human 12-lipoxygenase activity; P18054; purified 12-hLO, xylenol orange hydroperoxide absorbance; Potency, µM (series often up to 57.1 µM), inactives show top-dose activity change, negative = inhibition, most hits filed as inhibitors; 150,000 compounds, 0.12% hits; AID 1452; active means well fitted inhibition curve with a large enough effect; inconclusive means small, poorly fitted or top-dose-only effect; further: potency means the concentration at half of the fitted maximal effect; nearly all actives have a fitted effect of over 55% in size
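Purified human 12hLO (150 nM), preincubated 15 min with compound, then 40 uM arachidonic acid for 30 min, room temperature, Hepes pH 7.0 with 0.01% Triton X-100. Hydroperoxide detected by ferrous iron/xylenol orange; 573/405 nm absorbance ratio gives reaction progress.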
An asterisk follows results filed as active; ! = not active in a repeat; [ ] = remark or other dose. Unless noted, the call rests on the fitted dose curve; in most records, active means well fitted inhibition curve with a large enough effect (not every such curve was filed as active); inconclusive means small, poorly fitted or top-dose-only effect, or another doubt; inactive means no such curve, though single readings can be large or run the other way. Unless noted, on the % scale 0 is the no-effect control and ±100 the full control effect.

CC(C)Oc1ccc(C(=O)N2CCN(c3nc4c(F)cc(F)cc4s3)CC2)cc1 was read as LMNA splice mod -4%[46 µM].
Screening N#Cc1cnc(SCCc2ccccc2)nc1N returned PNC assembly inh -83*, LMNA splice mod 12%, ALDH1A1 inh inconclusive, HPGD inh -15% and 12-hLO inh -6%.
COc1ccccc1OCC(=O)Sc1ccc(C)cc1 was read as PNC assembly inh -19, LMNA splice mod 10%, ALDH1A1 inh -4%, HPGD inh 32µM* and 12-hLO inh -28%.
`N#C/C(=C\c1ccccc1[N+](=O)[O-])C(=O)NC1CCCCC1` gave LMNA splice mod -33%[46 µM] and ALDH1A1 inh 7.1µM*.
For CC(=O)c1ccc(N2CCN(C(=O)c3cc(-c4cccnc4)nc4ccc(Br)cc34)CC2)cc1 the results were LMNA splice mod inconclusive and ALDH1A1 inh -6%.
Screening Nc1nnc(SCCCC(=O)c2ccc(F)cc2)s1 returned PNC assembly inh 51, LMNA splice mod -11%, ALDH1A1 inh inconclusive, HPGD inh -30% and 12-hLO inh 0%.
Cc1cccc(C(=O)Nc2cccc(OC(=O)c3cccc(C)c3)c2)c1 was read as PNC assembly inh inconclusive, LMNA splice mod -1%, ALDH1A1 inh 7%, HPGD inh -3% and 12-hLO inh -6%.
CC(C)c1cc(C(=O)Nc2sc3c(c2C#N)CCC3)no1 was read as PNC assembly inh 7, LMNA splice mod inconclusive, ALDH1A1 inh 18µM*, HPGD inh inconclusive and 12-hLO inh -13%.
For O=C(Nc1ccccc1N1CCCC1)c1cc2ccccc2o1 the results were PNC assembly inh -26, LMNA splice mod 5%, ALDH1A1 inh 28µM*, HPGD inh -23% and 12-hLO inh 2%.
Clc1ccccc1Nc1ncnc2c1nnn2Cc1ccccc1 was read as PNC assembly inh inconclusive, LMNA splice mod -4%, ALDH1A1 inh inconclusive, HPGD inh 22µM* and 12-hLO inh -9%.
COc1ccc(CNc2nc(SCc3ccc(Cl)cc3)nc3ccccc23)cc1 was read as LMNA splice mod -24%[46 µM].
For CC(C)OC(=O)c1nnc(Cc2ccc(F)cc2)o1 the results were PNC assembly inh -8, LMNA splice mod -5%, ALDH1A1 inh 12%, HPGD inh -22% and 12-hLO inh 1%.
Screening Cc1cccc(Cn2nnc3c2C(=O)c2ccccc2C3=O)c1 returned PNC assembly inh 26, LMNA splice mod inconclusive, ALDH1A1 inh -5%, HPGD inh 14µM* and 12-hLO inh -1%.
For CC(C)N(C(=O)COC(=O)[C@H](C)NC(N)=O)c1ccccc1 the results were LMNA splice mod -1%[46 µM] and ALDH1A1 inh 0%.
NC(=O)N1CCN(C(=O)c2ccco2)CC1 was read as PNC assembly inh inconclusive, LMNA splice mod 0%, ALDH1A1 inh 20µM*, HPGD inh -14% and 12-hLO inh 9%.
`O=C(c1ccccc1)N1CCN(c2ncnc3c2cnn3-c2ccccc2)CC1` gave PNC assembly inh 15, LMNA splice mod -7%, ALDH1A1 inh inconclusive, HPGD inh -8% and 12-hLO inh 2%.
For O=C(NC(=S)N1CCN(c2ccccn2)CC1)c1ccccc1 the results were PNC assembly inh -92*, LMNA splice mod -5%, ALDH1A1 inh -13%, HPGD inh -9% and 12-hLO inh -3%.
Cc1c(C=O)c2ccccn2c1C(=O)c1ccc(Cl)c([N+](=O)[O-])c1 was read as LMNA splice mod inconclusive and ALDH1A1 inh 2.8µM*.
`COCCNC(=O)CSc1nc2nc(C)cc(C)n2n1` gave PNC assembly inh -17, LMNA splice mod 11%, ALDH1A1 inh -9%, HPGD inh 20µM* and 12-hLO inh -9%.
c1coc(-c2nnc3sc(C4CCCCC4)nn23)c1 was read as PNC assembly inh -3, LMNA splice mod -11%, ALDH1A1 inh 13µM*, HPGD inh 25µM* and 12-hLO inh -9%.
Screening S=C(Nc1cccc(Cl)c1)N1CCN(Cc2ccccc2)CC1 returned PNC assembly inh -80*, LMNA splice mod inconclusive, ALDH1A1 inh -9%, HPGD inh -12% and 12-hLO inh -2%.
O=C(O)C1C2C=CC(C2)C1C(=O)Nc1ccc2c(c1)OCCO2 (configuration not stated) was read as PNC assembly inh 22, LMNA splice mod -1%, ALDH1A1 inh 1%, HPGD inh -18% and 12-hLO inh -4%.
For CCOC(=O)CSc1nc2c(sc(=S)n2Cc2ccco2)c(=O)n1-c1ccccc1 the results were PNC assembly inh 7, LMNA splice mod 11%[0.0737 µM], ALDH1A1 inh inconclusive, HPGD inh -11% and 12-hLO inh -5%.
